This is one part of a sample in which the strongest signals are shown more often than they occur.
Experiments:
Assay in all cases: glycan array binding signal (z-score within array); higher = stronger binding
Details in all cases: glycan notation: IUPAC condensed, linker removed
[1] = biological target: Fuc(a1-2)Gal(b1-4)GlcNAc(b1-3)Gal(b1-4)GlcNAc(b1-3)Gal(b1-4)GlcNAc
Method in brief: (§1)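 Glycan array data came from 3228 arrays in the Consortium for Functional Glycomics database, and only arrays with an available protein sequence were kept. Glycan names were put into IUPAC-condensed notation, and columns mapping to the same glycan were averaged. The binding signal is a within-array Z-score, averaged across arrays of one protein sequence run at different concentrations or buffers and across linkers. A negative Z-score can be read as non-binding.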

Fuc(a1-2)GlcNAc = biological target: Fuc(a1-2)GlcNAc
Method in brief: as §1

Fuc(b1-3)GlcNAc = biological target: Fuc(b1-3)GlcNAc
Method in brief: as §1

Gal(a1-3)GalNAc = biological target: Gal(a1-3)GalNAc
Method in brief: as §1

Gal(a1-4)Gal(b1-4)Glc = biological target: Gal(a1-4)Gal(b1-4)Glc
Method in brief: as §1

[2] = biological target: Gal(b1-3)[GlcNAc(b1-6)]GalNAc
Method in brief: as §1

[3] = biological target: Gal(b1-4)GlcNAc(b1-6)[Gal(b1-3)]GalNAc
Method in brief: as §1

GalNAc(b1-3)GalNAc = biological target: GalNAc(b1-3)GalNAc
Method in brief: as §1

GlcNAc(b1-3)Gal(b1-4)Glc = biological target: GlcNAc(b1-3)Gal(b1-4)Glc
Method in brief: as §1

[4] = biological target: GlcNAc(b1-3)[GlcNAc(b1-6)]GlcNAc(b1-4)GlcNAc
Method in brief: as §1

[5] = biological target: GlcNAc(b1-4)GlcNAc(b1-4)GlcNAc
Method in brief: as §1

Man(a1-2)Man(a1-3)Man = biological target: Man(a1-2)Man(a1-3)Man
Method in brief: as §1

[6] = biological target: Neu5Ac(a2-3)Gal(b1-3)[Fuc(a1-4)]GlcNAc(b1-3)Gal(b1-4)[Fuc(a1-3)]GlcNAc
Method in brief: as §1

[7] = biological target: Neu5Ac(a2-3)[Neu5Ac(a2-6)]GalNAc
Method in brief: as §1

B1: F17eG (Escherichia coli), Q9RH92 (protein)
chain: MTNFYKVFLAVFILVCCNISHAAVSFIGSTENDVGPSQSSYSRTHAMDNLPFVYNTGYNIGYQNANVWRISGGFCVGLDGKVDLPVVGSLDGQSIYGLTEEVGLLIWMGDTNYSRGTAMSGNSWENVFSGWCVGNYVSTQGLSVHVRPVILKRNSSAQYSVQKTSIGSIRMRPYNGSSAGSVQTTVNFSLNPFTLNDTVTSCRLLTPSAVNVSLAAISAGQLPSSGDEVVAGTTSLKLQCDAGVTVWATLTDATTPSNRSDILTLTGASTATGVGLRIYKNTDSTPLKFGPDSPVKGNENQWQLSTGTETSPSVRLYVKYVNTGEGINPGTVNGISTFTFSYQ
glycan array binding signal (z-score) [1]: -0.298 | glycan array binding signal (z-score) (Fuc(a1-2)GlcNAc): -0.176 | glycan array binding signal (z-score) (Fuc(b1-3)GlcNAc): -0.315 | glycan array binding signal (z-score) (Gal(a1-3)GalNAc): -0.302 | glycan array binding signal (z-score) (Gal(a1-4)Gal(b1-4)Glc): -0.293 | glycan array binding signal (z-score) [2]: 4.13 | glycan array binding signal (z-score) [3]: -0.31 | glycan array binding signal (z-score) (GalNAc(b1-3)GalNAc): 4.3 | glycan array binding signal (z-score) (GlcNAc(b1-3)Gal(b1-4)Glc): 4.59 | glycan array binding signal (z-score) [4]: 4.3 | glycan array binding signal (z-score) [5]: 0.197 | glycan array binding signal (z-score) (Man(a1-2)Man(a1-3)Man): -0.302 | glycan array binding signal (z-score) [6]: -0.097 | glycan array binding signal (z-score) [7]: -0.208
